PubChem BioAssay (Tox21)
Inconclusive results are not listed. Where a call stands in place of a potency, no number is given. Some compounds were tested as several samples or in several runs, with calls that do not always agree. The source made the active and inactive calls. Calls come from the whole dose curve; as a rule, active = well fitted curve in the direction sought with a large enough effect in the repeat runs; inconclusive = weak or mixed curves; inactive = no such curve, though single readings can be large; an effect the other way counts as inactive or inconclusive.

Tested on: not listed separately
Assay: qHTS assay to identify small molecule antagonists of the androgen receptor (AR) signaling pathway using the MDA cell line in the presence of 0.5 nM R1881 - cell viability counter screen (AID 1259242); note: nearly all actives have a fitted effect of over 45% in size
Details: MDA-kb2 viability, CellTiter-Fluor protease fluorescence, 16 h; series mostly up to 92.4 µM
Method in brief: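 Fluorescence from CellTiter-Fluor, which reports protease activity of live cells, was read 30 min after reagent addition to MDA-kb2 cells that had been incubated 16 hr with compound and 0.5 nM R1881.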
Potency is the fitted concentration of half-maximal effect.

SMILES	Potency
Cc1cc(=O)[nH]c(=O)[nH]1	inactive
CCCCCCCC/C=C\CCCCCCCC(=O)OCCOC(=O)CCCCCCC/C=C\CCCCCCCC	inactive
CSc1ccc2c(c1)N(CCC1CCCCN1C)c1ccccc1S2 (stereo not given)	54.3 µM (active)
Cn1cnc2ncnc(N)c21	inactive
COc1ccc(C#N)cc1	inactive
CCc1cccc(C)c1	inactive
CC(C)=CC1CC(C)CCO1 (stereo not given)	inactive
CCCCCCCCCCCCCOP(=O)(O)O	inactive
O=C1OC(=O)c2ccc3c4c(ccc1c24)C(=O)OC3=O	inactive

Target: Estrogen receptor (Homo sapiens) (UniProt P03372)
Assay: qHTS assay to identify small molecule antagonists of the estrogen receptor alpha (ER-alpha) signaling pathway using the BG1 cell line in the presence of 0.1 nM 17-beta-estradiol (AID 1259244); note: nearly all actives have a fitted effect of over 50% in size
Details: VM7Luc4E2 (BG1) ERE-luciferase, antagonist mode, 0.1 nM E2, 22 h; series mostly up to 92.4 µM
Method in brief: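 Quantitative high-throughput screen in VM7Luc4E2 cells: compound plus 0.1 nM E2 (final), 22 h, 37C, 5% CO2; ONE-Glo added, 30 min room temperature, luminescence measured.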

Sequence of Estrogen receptor (Homo sapiens) (P03372 whole entry, looked up): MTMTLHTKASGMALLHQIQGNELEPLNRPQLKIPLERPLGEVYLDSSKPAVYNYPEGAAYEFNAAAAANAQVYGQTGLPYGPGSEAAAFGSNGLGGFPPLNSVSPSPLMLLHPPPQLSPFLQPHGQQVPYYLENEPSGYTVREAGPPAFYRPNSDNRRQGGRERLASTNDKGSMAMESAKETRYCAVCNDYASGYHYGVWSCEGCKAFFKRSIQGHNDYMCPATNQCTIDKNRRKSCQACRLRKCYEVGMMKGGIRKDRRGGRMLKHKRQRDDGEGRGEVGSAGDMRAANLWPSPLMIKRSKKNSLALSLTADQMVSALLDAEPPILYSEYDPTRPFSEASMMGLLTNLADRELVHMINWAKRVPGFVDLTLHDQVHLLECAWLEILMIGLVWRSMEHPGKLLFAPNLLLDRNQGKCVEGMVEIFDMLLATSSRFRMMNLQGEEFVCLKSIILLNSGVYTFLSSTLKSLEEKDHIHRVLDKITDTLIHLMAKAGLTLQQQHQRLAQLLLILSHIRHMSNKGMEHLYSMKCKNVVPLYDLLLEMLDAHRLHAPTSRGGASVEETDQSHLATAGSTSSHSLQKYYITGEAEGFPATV

SMILES	Potency	activity change, negative = inhibition
COc1cccc(O)c1	inactive	
CCCCNc1c(C(=O)OCC)c(C)nc2c1cnn2CC	inactive	
O=S(=O)(O)CCCN1CCOCC1	inactive	
CCCCCCCCCCCCCc1ccccc1	inactive	
CC1=CCC(=O)O1	inactive	
CCC(=O)CC(C)CC (stereo not given)		2.34% [at 0.349 µM] (inactive)
Cc1ccc2ccc3cccc4ccc1c2c34	inactive	
O=S(O)O		-4.06% [at 19 µM] (inactive)
O=C=NCc1cccc(CN=C=O)c1		2.93% [at 19 µM] (inactive)
CCN(CC)CCSC(=O)C(c1ccccc1)c1ccccc1	inactive	
CC(=O)c1ccccc1N	inactive	
C=CC(=C)CC/C=C(\C)CCC=C(C)C		3.24% [at 19 µM] (inactive)
c1ccc(Nc2cccc3ccccc23)cc1	inactive	
OCCC(O)CO (stereo not given)	inactive	
Cc1cc(C)c(C=O)c(C)c1	inactive	
CNC(=S)NN	48.6 µM (active)	
CCCCCCCC(C)=O	inactive	
C/C=C/C(=O)Oc1c(CCCCCC(C)C)cc([N+](=O)[O-])cc1[N+](=O)[O-]	4.33 µM (active)	

SMILES	Potency	activity change, negative = inhibition
CCc1cccc(CC)c1N(COC)C(=O)CS(=O)(=O)O	inactive	
C/C=C/C(=O)C1=C(C)CCCC1(C)C	inactive	
CCN(CC)c1cccc(C)c1	inactive	
CC(C)=C1CC[C@@H](C)CC1=O	inactive	
CN(Cc1cc(Br)cc(Br)c1N)C1CCCCC1	inactive	
C(=C/c1ccccc1)/c1ccccc1	inactive	
CCCCCCCC/C=C\CCCCCCCC(=O)N(C)CC(=O)O	inactive	
CC=O	0.403 µM (active)	
CCCCCCCCCCCCCC[n+]1ccccc1	2.17 µM (active)	
Cc1cc(=O)[nH]c(=O)[nH]1	inactive	
CCCCCCCC/C=C\CCCCCCCC(=O)OCCOC(=O)CCCCCCC/C=C\CCCCCCCC	inactive	
CSc1ccc2c(c1)N(CCC1CCCCN1C)c1ccccc1S2 (stereo not given)	54.3 µM (active) and inactive	
Cn1cnc2ncnc(N)c21	inactive	
COc1ccc(C#N)cc1	inactive	
CCc1cccc(C)c1	inactive	
CC(C)=CC1CC(C)CCO1 (stereo not given)	inactive	
CCCCCCCCCCCCCOP(=O)(O)O	inactive	
O=C1OC(=O)c2ccc3c4c(ccc1c24)C(=O)OC3=O	inactive	
